In PubChem BioAssay (NCATS):
Results filed as inconclusive are left out. Values without a mark were called inactive. Active and inactive are the calls of the source. The call rests on the fitted dose curve; in most records, active means well fitted inhibition curve with a large enough effect; inconclusive means small, poorly fitted or top-dose-only effect; inactive means flat fitted curve, though single readings scatter.

Columns and labels:
Assay in all cases: Cytotoxic Profiling of Annotated Libraries Using Quantitative High-Throughput Screening (AID 1296008); further: nearly all actives have a fitted effect of over 60% in size
Conditions in all cases: Five cell lines viability, CellTiter-Glo ATP luminescence, 48-72 h; max response: active compounds read low
CRL-7250 = normal cell line; test system: CRL-7250
Method in brief: (§1)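 Cytotoxicity was measured as CellTiter-Glo ATP luminescence, read after 10 min at room temperature. Compound treatment of the cells lasted 48 or 72 hr at 37 degrees Celsius in a qHTS format.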

HEK293 = test system: HEK293
Method in brief: as §1

HaCat = test system: HaCat
Method in brief: as §1

KB-3-1 = test system: KB-3-1
Method in brief: as §1

NIH3T3 = test system: NIH3T3
Method in brief: as §1
On the % scale 0 is the no-effect control and ±100 the full control effect; potency means the concentration at half of the fitted maximal effect.

O=C(OCC1OC(Oc2ccc(O)cc2COC(=O)C2(O)C(O)CCC(=O)C2OC(=O)C2C=CCC2)C(OC(=O)C2C=CCC2)C(O)C1O)C1C=CCC1 (stereo not given)
max response (CRL-7250): -0.0328%
max response (HEK293): -10.5%
outcome (HaCat): inactive
max response (KB-3-1): 6.15%
max response (NIH3T3): 3.99%

C/C1=C\CC[C@]2(C)O[C@H]2C(=O)c2c(C)coc2C1
max response (CRL-7250): 1.23%
max response (HEK293): -1.35%
outcome (HaCat): inactive
max response (KB-3-1): -3.14%
outcome (NIH3T3): inactive

C=CC(C)(CC/C=C(\C)C(=O)OC)OC1OC(COC(=O)CC(C)(O)CC(=O)O)C(O)C(O)C1O (stereo not given)
max response (CRL-7250): -11.6%
outcome (HEK293): inactive
max response (HaCat): 3.32%
max response (KB-3-1): 1.2%
max response (NIH3T3): -0.702%

O=C(C1OC1/C=C/c1ccc2c(c1)OCO2)N1CCCCC1 (stereo not given)
max response (CRL-7250): 3.99%
max response (HEK293): -7.74%
outcome (HaCat): inactive
max response (KB-3-1): 5.97%
max response (NIH3T3): -1.01%

O=C(N[C@H](Cc1ccccc1)C(=O)O)c1sc2cc(F)ccc2c1Cl
max response (CRL-7250): 2.45%
max response (HEK293): -2.83%
max response (HaCat): -0.292%
outcome (KB-3-1): inactive
outcome (NIH3T3): inactive

CNC(=O)c1ccc2c(c1)CCO[C@H]2CCN1CCN(c2ccc(C(N)=O)cc2)CC1
max response (CRL-7250): 0.998%
max response (HEK293): 3.1%
outcome (HaCat): inactive
max response (KB-3-1): -1.44%
outcome (NIH3T3): inactive

NC1=NC2(c3cc(NC(=O)c4ccc(F)cn4)ccc3F)COCC2CS1 (stereo not given)
max response (CRL-7250): 3.35%
max response (HEK293): -14.7%
outcome (HaCat): inactive
max response (KB-3-1): -4.81%
max response (NIH3T3): -8.12%

Nc1c(-c2ccccc2)nc(Cl)c2c(O)n[nH]c(=O)c12
outcome (CRL-7250): inactive
max response (HEK293): -7.38%
outcome (HaCat): inactive
max response (KB-3-1): 9.61%
outcome (NIH3T3): inactive

Cc1cc(CO)c(O)c(C(=O)CC2CC(=O)NC(=O)C2)c1
outcome (CRL-7250): inactive
max response (HEK293): 4.74%
max response (HaCat): -10.8%
outcome (KB-3-1): inactive
outcome (NIH3T3): inactive

CCCCNc1nc(N)c2[nH]c(=O)n(Cc3ccc(OCCN(C)C)nc3)c2n1
max response (CRL-7250): -6.94%
max response (HEK293): -20.1%
outcome (HaCat): inactive
outcome (KB-3-1): inactive
outcome (NIH3T3): inactive; activator

CC12CC(c3ccoc3)OC(=O)C1CCC1(C)C2CCC(O)C1(C)O (stereo not given)
outcome (CRL-7250): inactive
max response (HEK293): 0.137%
outcome (HaCat): inactive
max response (KB-3-1): 6.59%
outcome (NIH3T3): inactive

COC(=O)C1=COC(O[C@@H]2O[C@H](COC(=O)/C=C/c3ccc(O)cc3)[C@@H](O)[C@H](O)[C@H]2O)C2C(CO)=CCC12 (stereo not given in full)
outcome (CRL-7250): inactive
max response (HEK293): -1.21%
outcome (HaCat): inactive
outcome (KB-3-1): inactive
max response (NIH3T3): 2.77%

C[C@]1(C2CCCC2)Cc2cc(OCC(=O)O)c(Cl)c(Cl)c2C1=O
max response (CRL-7250): 3.09%
max response (HEK293): 3.25%
outcome (HaCat): inactive
outcome (KB-3-1): inactive
max response (NIH3T3): 4.03%

COC(=O)C1=CO[C@@H](O[C@@H]2O[C@H](CO)[C@@H](O)[C@H](O)[C@H]2O)[C@@H]2[C@@H](C)[C@@H](OC(=O)/C=C/c3ccccc3)[C@@H](O)[C@H]12
max response (CRL-7250): -5.94%
max response (HEK293): -9.01%
max response (HaCat): -9.9%
outcome (KB-3-1): inactive
outcome (NIH3T3): inactive

C/C=C1/CC2C(=O)Nc3cc(O)c(OC)cc3C(=O)N2C1 (stereo not given)
max response (CRL-7250): -13.4%
max response (HEK293): 2.7%
outcome (HaCat): inactive
max response (KB-3-1): 9.54%
outcome (NIH3T3): inactive

C[C@@H]1O[C@@H](O[C@H]2[C@H](O)[C@@H](O[C@@H]3O[C@H](CO)[C@H](O)[C@H](O)[C@H]3O)[C@H](O[C@H]3CC[C@@]4(C)C(CC[C@]5(C)C4CC=C4[C@@H]6CC(C)(C)CC[C@]6(C(=O)O[C@@H]6O[C@H](CO)[C@@H](O)[C@H](O)[C@H]6O)CC[C@]45C)C3(C)C)O[C@@H]2C(=O)O)[C@H](O)[C@H](O)[C@H]1O (stereo not given in full)
max response (CRL-7250): -0.719%
max response (HEK293): 0.183%
outcome (HaCat): inactive
max response (KB-3-1): 9.11%
max response (NIH3T3): -6.48%

C=C1CC/C=C(/C(=O)O)CCC2C1CC2(C)C (stereo not given)
max response (CRL-7250): -2.67%
max response (HEK293): -4.76%
outcome (HaCat): inactive
max response (KB-3-1): 4.31%
outcome (NIH3T3): inactive

FC(F)(F)c1nnc2c(Sc3ccccc3)nc3ccc(Cl)cc3n12
Potency (CRL-7250): 3.66 µM (active)
Potency (HEK293): 5.8 µM (active)
Potency (HaCat): 4.61 µM (active)
Potency (KB-3-1): 5.17 µM (active)
outcome (NIH3T3): inactive

C=C1CCC2C(C)(C(=O)O)CCCC2(C)C1CC/C(C)=C\CO (stereo not given)
max response (CRL-7250): -2.2%
max response (HEK293): -6.37%
outcome (HaCat): inactive
outcome (KB-3-1): inactive
outcome (NIH3T3): inactive

Cc1occc(=O)c1O[C@@H]1O[C@H](COC(=O)CC(C)(O)CC(=O)O)[C@@H](O)[C@H](O)[C@H]1O (stereo not given in full)
outcome (CRL-7250): inactive
max response (HEK293): -5.53%
outcome (HaCat): inactive
outcome (KB-3-1): inactive
outcome (NIH3T3): inactive

CC(C)=CCC[C@@](C)(O)[C@H]1CC[C@]2(C)[C@@H]1[C@H](O)CC1[C@@]3(C)CC[C@H](O[C@@H]4O[C@H](CO)[C@@H](O)[C@H](O)[C@H]4O[C@@H]4O[C@H](CO)[C@@H](O)[C@H](O)[C@H]4O)C(C)(C)[C@@H]3CC[C@]12C (stereo not given in full)
max response (CRL-7250): 4.67%
max response (HEK293): 1.62%
outcome (HaCat): inactive
outcome (KB-3-1): inactive
outcome (NIH3T3): inactive
